# Measured values published in PubChem BioAssay (NCATS).
# Entries with a potency or affinity are not part of this list. Unmarked numbers belong to inactive results. No rule for the calls is given here.
# Details: Ebola virus entry assay, green fluorescence channel
# Also: 0% is about no effect.
row,Structure (SMILES),efficacy
1,CCCCN1CCCC1C(=O)Nc1c(C)cc(C)cc1C (stereo unspecified),111%
2,COc1cc(C(=O)OCCCN2CCCN(CCCOC(=O)c3cc(OC)c(OC)c(OC)c3)CC2)cc(OC)c1OC,89.6%
3,CCOc1ccccc1O[C@H](c1ccccc1)[C@H]1CNCCO1,89.3%
4,CN1CCCC(n2nc(Cc3ccc(Cl)cc3)c3ccccc3c2=O)CC1 (stereo unspecified),78.3%
5,C[C@@H]1CN(CCCn2c3ccccc3c3ccccc32)C[C@H](C)N1,-134%
6,CCC(C(=O)OCCOCCN(CC)CC)c1ccccc1 (stereo unspecified),61.4%
7,Nc1c2c(nc3c1CCC3)CCCC2,42.2%
8,O=C1NCN(c2ccccc2)C12CCN(CCCC(c1ccc(F)cc1)c1ccc(F)cc1)CC2,83.4%
9,CCN1C(=O)c2ccccc2C1Nc1ccc(OCCN2CCCCC2)cc1 (stereo unspecified),33.9%
10,CSc1ccc2c(c1)C(N1CCN(C)CC1)Cc1ccccc1S2 (stereo unspecified),-190%
11,CC(C)(C)c1ccc(C(=O)CCCN2CCC(OC(c3ccccc3)c3ccccc3)CC2)cc1,47.5%
12,CC(C)C[C@@H]1[C@H](c2ccccc2)OC(=O)N1CCCN1CCCCCC1,64.2%
13,COc1ccc2c(c1)c(CC(=O)O)c(C)n2C(=O)c1ccc(Cl)cc1,67.4%
14,CN1CCCCC1CCN1c2ccccc2Sc2ccc(S(C)=O)cc21 (stereo unspecified),68.6%
15,Cc1cc(C(C)(C)C)c(O)c(C)c1CC1=NCCN1,52%
16,C[C@@H](C1=C(CCN(C)C)Cc2ccccc21)c1ccccn1,89%
